An excerpt weighted towards active compounds, which were near 17% of everything screened.
ATXN2 expr inh: inhibitors of ATXN2 expression. 360,000 compounds, 0.72% hits. Potency, µM (doses to about 57 µM), for inactives: top-dose activity change, negative = inhibition, hits mostly inhibitors. HEK-293 ATXN2-luciferase reporter, luminescence, 24 h. AID 1745845; further: on the % scale 0 is the no-effect control and ±100 the full control effect; nearly all actives have a fitted effect of over 55% in size
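qHTS (up to 57 uM final) was run with 24 h compound exposure of reporter cells at 37 °C. Each well was multiplexed: SteadyGlo luminescence measured ATXN2-luciferase expression after a fluorogenic Gly-Phe-AFC viability readout (25 uM final).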
TDP1 cell CPT: growth inhibition of DT40 Tdp1-/-;hTDP1 cells with camptothecin (screen for TDP1 inhibitors); Potency, µM (top dose mostly 46.2 µM), for the others: top-dose activity change, negative = growth inhibition, most hits filed as inhibitors; chicken DT40 Tdp1-/-;hTDP1 cells + 20 nM CPT, ATP luminescence, 48 h; 420,000 compounds, 12% hits; further: on the % scale 0 is the no-effect control and ±100 the full control effect; nearly all actives have a fitted effect of over 55% in size
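Chicken DT40 Tdp1-/- cells stably complemented with human TDP1 were seeded at 400 cells/well in medium containing 20 nM camptothecin, exposed to pin-transferred compounds, and grown at 37 °C for at least 48 hr. Viability was read as ATP luminescence.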
TGFb SMAD3 inh: inhibitors of TGF-b signaling | Potency, µM (doses to about 46.1 µM), without a hit: at the top dose activity, negative = inhibition, usual class: inhibitors | 410,000 compounds, 1.2% hits | HepG2 CAGA-GFP TGF-b/SMAD3 reporter, GFP fluorescence, 18 h; TGF-beta stimulated, 500 pg/mL final; further: on the % scale 0 is the no-effect control and ±100 the full control effect; nearly all actives have a fitted effect of over 65% in size
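HEPG2 CAGA-GFP, 1000 cells/well; 2 h settle, 37 C; cpd via pin tool; TGF-b 500 pg/mL final; 18 h, 37 C; GFP imaging ex488/em500-530; %Activity normalised to -TGF-b and +DMSO controls; CRC fit, curve class.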
ATXN viability: viability counter-screen for ATXN expression inhibitors; Potency, µM (series often up to 56.7 µM), actives largely listed as cytotoxic; S2 cells (HEK-293 line with an ATXN2-luciferase reporter) viability, CellTiter-Fluor protease fluorescence, 24 h; AID 651635; 400,000 compounds, 0.49% hits; further: nearly all actives have a fitted effect of over 40% in size
TDP1 cell noCPT: qHTS for Inhibitors of human tyrosyl-DNA phosphodiesterase 1 (TDP1): qHTS in cells in absence of CPT. 420,000 compounds, 15% hits. DT40 Tdp1-/- hTDP1 cells, no CPT, ATP luminescence, 48 h. Potency, µM (doses to about 46.2 µM), for the others: at the top dose activity change, negative = growth inhibition, most hits filed as inhibitors. AID 686978, 2013; further: on the % scale 0 is the no-effect control and ±100 the full control effect; nearly all actives have a fitted effect of over 55% in size
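Readout: luminescence from CellTiter-Glo after 30 min in the dark at RT. Cells: DT40 Tdp1-/- with stable hTDP1, 400/well. Exposure: compounds alone, ≥48 hr, 37 °C.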
HepG2 viability: kills HepG2 cells in TGF-b inhibitor counter-screen | HepG2 CAGA-GFP viability, ATP luminescence, 18 h | Potency, µM (titrated, usually from 46.1 µM), for the others: at the top dose activity change, negative = cytotoxicity, usual class: cytotoxic | 410,000 compounds, 0.76% hits
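HepG2 CAGA-GFP cells (1000/well, DMEM with 1% FBS) received compound, then TGF-beta at 500 pg/mL final, and were incubated 18 hours at 37 degrees C. Viability was read by CellTiter-Glo luminescence. Media-only wells were set as complete cell-killing and DMSO as no toxicity.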
* marks the source's active call; other numbers are inactive results; i = inactive; ? = inconclusive; . = not tested or not shown; [ ] = remark or other dose. The call rests on the fitted dose curve; in most records, active means well fitted curve in the direction sought with a large enough effect; inconclusive means small, poorly fitted or top-dose-only effect, or another doubt; inactive means no such curve, though single readings can be large; an effect the other way counts as inactive or inconclusive. Potency means the concentration at half of the fitted maximal effect.

SMILES	ATXN2 expr inh	TDP1 cell CPT	TGFb SMAD3 inh	ATXN viability	TDP1 cell noCPT	HepG2 viability
CC(=O)c1c(C)[nH]c(C(=O)OCC(=O)Nc2ccccc2Cl)c1C	-9%	16µM*	-27%	i	15µM*	-25%
CC(Sc1nn(-c2ccccc2)c(=S)s1)C(=O)NCC1CCCO1 (stereo unspecified)	.	-22%	6%	i	-27%	3%
COc1ccc(CCNC(=O)c2ccc(CNc3nc(=S)[nH]c4ccccc34)cc2)cc1OC	-24%	15µM*	-3%	i	?	-27%
Cc1ccc(C)c(NC(=O)n2ncc3cc(Cl)ccc32)c1	16%	-10%	35%	i	-29%	12%
COc1ccc(Cl)cc1NC(=O)c1c(NCc2cccnc2)sc2c1CCCC2	?	23µM*	-9%	?	15µM*	-19%
CCOc1ccc(S(=O)(=O)c2c[nH]c3ccc(C)cc3c2=O)cc1	-5%	-15%	4%	i	-5%	-39%
CCOC(=O)Cn1c(CN2CCN(C(c3ccccc3)c3ccccc3)CC2)nc2c1c(=O)n(C)c(=O)n2C	3%	?	-13%	i	23µM*	-13%
CCc1ccc(Nc2ccc3nonc3c2[N+](=O)[O-])cc1	30%	-7%	0%	i	?	28%
CC(C)Nc1ncnc2c1ncn2[C@H]1CN(Cc2ccc(-c3ccccc3)cc2)C[C@@H](CO)O1	?	4.6µM*	-10%	i	5.2µM*	-26%
O=S(=O)(c1ccc(Cl)cc1)c1nc(-c2ccccc2)oc1N1CCN(c2ccccc2)CC1	-4%	?	-53%	i	?	-3%
Cc1ccc(NS(=O)(=O)c2ccc3c(c2)NC(=O)C(C)C(=O)N3)cc1F (stereo unspecified)	.	-30%	-16%	.	?	-33%
O=S(=O)(c1ccc(Cl)c2ccccc12)N1CCCC1	-3%	-41%	3%	i	0.46µM*	-21%
N#Cc1c2c(c(Nc3ccc(F)cc3)n3c1nc1ccccc13)CCCC2	-27%	16µM*	?	i	18µM*	-29%
Cc1cccc2nc(-c3cccc(NC(=O)c4ccc(Cl)cc4)c3)cn12	-16%	21µM*	?	?	?	-50%
O=C(NNC(=O)C1C2CCCCC21)c1coc(=O)c(Br)c1 (stereo unspecified)	-13%	4.1µM*	0%	i	4.1µM*	1%
CC1(Cc2cc(Cl)ccc2C(F)(F)F)C(=O)Nc2ccc(-c3ccc(F)c(Cl)c3)cc21 (stereo unspecified)	0%	?	?	.	?	-115%
COc1ccc(CN(C(=O)c2oc3cc(C)ccc3c2C)C2CCS(=O)(=O)C2)cc1OC (stereo unspecified)	-10%	-5%	?	?	?	-3%
O=C(Sc1nnc(-c2ccccc2)o1)N1c2ccccc2Sc2ccccc21	?	21µM*	-2%	?	18µM*	-20%
CCOc1ccc(/C=N/NC(=O)c2ccccc2O)cc1CN1CC2CC(C1)c1cccc(=O)n1C2 (stereo unspecified)	11%	?	-2%	i	?	-21%
CC(CCC(=O)O)C1CCC2C3CC(O)[C@@H]4CC(O)CC[C@]4(C)C3CC[C@@]12C (stereo partly specified)	.	4%	.	.	-9%	.
COc1ccc(OCc2ccc(-c3nc(C#N)c(N4CCC(C(N)=O)CC4)o3)o2)cc1	-16%	?	2%	i	?	-25%
COCCCNC(=S)N1CCN(c2nc(-c3ccccc3)cs2)CC1	?	16µM*	?	i	12µM*	-32%
CCOC(=O)c1ccc(NC(=O)C2=C(C)C(=O)OC23CCCCCC3)cc1	.	?	0%	.	?	-24%
COc1ccc(NC(=O)NCCCCc2ccccc2)c(OC)c1	7%	?	-4%	i	17%	-1%
Cc1ccc(NC(=O)N2CCCc3ccccc32)cc1C	60%	-30%	-2%	i	-23%	6%
SMILES	ATXN2 expr inh	TDP1 cell CPT	TGFb SMAD3 inh	ATXN viability	TDP1 cell noCPT	HepG2 viability
O=C(N/N=C/c1ccc([N+](=O)[O-])cc1)c1cccc2cc[nH]c12	.	-27%	-4%	i	?	-5%
CCOC(=O)C1=C(CN2CCCCC2)NC(=O)NC1c1cc(C)ccc1C (stereo unspecified)	-7%	?	-18%	i	?	-31%
CCC(Cn1nnc2ccccc2c1=O)NC(=O)Nc1cccc(Cl)c1 (stereo unspecified)	.	-19%	-19%	.	?	0%
C=CCn1c(SC/C=C/c2ccccc2)nnc1-c1sc(N)nc1C	-3%	?	-34%	i	15µM*	2%
CCOC(=O)c1c(NC(C)=O)c2c3c(sc2n1Cc1cc(C)ccc1C)CCCC3	.	5.8µM*	.	.	?	-3%
COc1cc(/C=C/C(=O)c2ccc(O)cc2)ccc1OCC#N	?	8.2µM*	?	?	10µM*	-94%
CCOc1cc(CNC(=O)NC2COc3ccccc3C2)cc(OCC)c1OCC (stereo unspecified)	.	?	-20%	.	?	-9%
CC(C)c1nc(NCCO)c2nnn(Cc3ccccc3)c2n1	2%	-15%	10%	i	-2%	-4%
CN(C)CCCN(C(=O)CCc1ccccc1)c1nc2ccc(F)cc2s1	0%	-19%	0%	i	16µM*	-40%
C=C1CCC[C@]2(C)C[C@H]3OC(=O)C(CNCCN(CC)CC)[C@H]3CC12 (stereo partly specified)	-2%	?	-23%	i	16µM*	-4%
Cc1ccc(C2=NN(CC(=O)NCCc3ccccc3)C(=O)CC2)cc1	8%	?	-7%	i	-23%	-5%
C=CCN(C(=O)c1cccc(C(F)(F)F)c1)C1(C(=O)Nc2ccccc2)CCN(C(C)C)CC1	?	?	-7%	?	?	-27%
COc1cccc(Cn2cnc3c2c(=O)n(C)c(=O)n3C)c1	.	12µM*	-30%	.	12µM*	-26%
CCOC(=O)C1(CC2CCCCO2)CCN(Cc2nc(C(C)C)cs2)CC1 (stereo unspecified)	2%[11.3 µM]	16µM*	-19%	?	?	-12%
COc1cccc(NC(=O)c2ccc3c(c2)OCO3)c1	22%	-27%	-24%	i	-7%	-59%
O=S(=O)(Nc1cccc(-c2nc3cccnc3s2)c1)c1ccc2c(c1)CCCC2	-6%	-27%	13µM*	.	?	10µM*
O=C(C[n+]1cc[nH]c1)c1ccc(Cl)cc1	3%	-14%	8%	i	-20%	2%
CCCCNc1nc2c(-c3cccc(Br)c3)nnn2c2ccccc12	38%	1%	27%	i	-20%	0%

High-throughput results as filed in PubChem.
